Compound activity (PubChem BioAssay)
Pf Dd2 inh = blocks in vitro growth of P. falciparum Dd2; P. falciparum Dd2 growth, SYBR Green, 72 h; Potency, µM (top dose mostly 28.9 µM), inactives show at the top dose activity, negative = inhibition, hits mostly inhibitors; hit rate 4.3% among 120,000; AID 1347417; active = well fitted inhibition curve with a large enough effect;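 note: plate controls were DMSO vehicle for no effect and reference drug for full effect; nearly all actives have a fitted effect of over 65% in size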
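Infected erythrocytes (Dd2, 0.3% parasitemia, 2.5% hematocrit final) are added to compound in RPMI-1640/Albumax II medium, grown 72 h at 37C in low oxygen, then lysed with saponin/Triton-X containing SYBR Green and read by fluorescence.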
* marks the source's active call; other numbers are inactive results; i = inactive; [ ] = remark or other dose. This excerpt belongs to a sample that is enriched for hits. Potency is the fitted concentration of half-maximal effect.

SMILES	Pf Dd2 inh
CC(C)CC(=O)NC[C@@H]1C[C@H](F)CN1C(=O)c1cn(CCN)nn1	-14.5%
O=C1NCc2ccccc2CC12CCN(Cc1cc(F)ccc1F)C2 (configuration not stated)	-15.7%
Cn1cccc1CN1CCC(C2CCN(S(C)(=O)=O)CC2)C1 (configuration not stated)	i
CN(C)c1ccc(C(CNS(=O)(=O)c2ccc(Cl)cc2)N2CCCC2)cc1 (configuration not stated)	12.6µM*
CN1CC2(CCN(C(=O)NCc3ccc(F)cc3)CC2)CC1C(=O)N1CCOCC1 (configuration not stated)	10.2%
COc1ccc(C(=O)NCC(c2ccc(N(C)C)cc2)N2CCOCC2)cc1 (configuration not stated)	46.1%
Cc1ccc(C(=O)N2CCc3sc(C(=O)NCc4cc(F)cc(F)c4)cc3C2)cc1	8.91µM*
COc1ccc(CCN2C(=O)N(c3ccc(F)cc3)C(=O)C2CC(=O)Nc2ccccc2)cc1OC (configuration not stated)	i
COc1ccc(CCNC(=O)c2cnn(-c3ccc(F)cc3)c2C2CCN(C(=O)OC(C)(C)C)CC2)cc1OC	7.94µM*
CNC(=O)NC[C@H]1CCN(Cc2ccc(OC)c(OC)c2Cl)C[C@H]1N(C)C	-2.7%
COC(=O)c1ccc2nc(C[C@@H]3C[C@@H](C(C)C)[C@H](CNC4CCOCC4)C=C3C)[nH]c2c1	-20.3%
C[C@]1(CO)[C@H]2Cc3sc(-c4ccsc4)nc3[C@@H](CC(=O)NCc3ccco3)[C@]2(C)CC[C@H]1O	-23.5%
CC(=O)N1CCc2c(sc(NC(=O)CSc3ccc(F)cc3)c2-c2nc3ccccc3s2)C1	i
CC(=O)N1CCCCC12Cc1ccccc1NC2=O (configuration not stated)	-11.1%[44.1 µM]
CCn1c(=O)c2cc(C(=O)Nc3cc(OC)c(OC)c(OC)c3)sc2c2ccccc21	i
Cc1ccc(N2CCN(C(=O)C3CCCN(c4cnc5nccnc5c4)C3)CC2)cc1 (configuration not stated)	i
O=C(Cc1c[nH]c2ncc(-c3cccnc3)cc12)NC1CC1	i
CN1C[C@H](O)C[C@H]1c1nnc2n1CCN(Cc1ccccc1)C2	23.7%
CC[C@H]1CN(C(=O)N2CCOCC2)CC[C@H]1CC(=O)NCc1ccccc1	-13.5%[44.1 µM]
Cc1ccccc1N1CCCN(Cc2cccc(CCN)c2)CC1	8.91µM*
O=C1CC(c2ccccc2)N(C(=O)CNC(=O)c2[nH]nc3c2COc2ccccc2-3)CCCCCN1 (configuration not stated)	2.51µM*
COCCC(=O)N1CCCN(S(C)(=O)=O)C(c2ccccc2)CC(=O)NCC1 (configuration not stated)	-3.1%
N[C@@H]1CC[C@H](C(=O)N2CCN(Cc3cccc(C(F)(F)F)c3)CC2)C1	-4.0%
CCc1c(C)nn(CC(=O)N2CC[C@@](O)(CCOC)[C@H](C)C2)c1C	-2.9%
COc1ccc(Nc2cc3c(cn2)CN(CCc2ccccc2)CCN3)cc1OC	10µM*
SMILES	Pf Dd2 inh
CC(C)NC(=O)N1Cc2ccccc2OC2(CCN(C(=O)c3cccc4[nH]ccc34)CC2)C1	11.2µM*
CC(C)CC(=O)NC1CCN(c2cn[nH]c(=O)c2)CC1	-11.3%
O=C(c1nc(-c2cccc(C(F)(F)F)c2)c2ccccn12)N1CCN(c2ncccn2)CC1	-1.6%
COc1ccc(CN(C)CC2CCN(CCc3ccc(F)cc3)CC2)cc1Cn1cccn1	10µM*
O=C1CCN(C(=O)CC2CCCC2)CCCC(c2nc(-c3ccccc3)no2)CCN1 (configuration not stated)	-27.8%
O=C(NCc1ccc2c(c1)OCO2)c1nc(-c2cccc(C(F)(F)F)c2)c2ccccn12	i
O=C(NCc1cccc(Br)c1)c1ccc(NC(=O)N2CCCCc3ccccc32)cc1	-3.1%
COCCN1CCCC2(CCN(C(=O)c3ncoc3C3CC3)C2)C1=O (configuration not stated)	-7.4%
Cc1cc(C[C@@H]2COC[C@@H]2NC(=O)c2ccc(Oc3ccccc3)o2)on1	1.1%
CCCCN(CCCC)CCNC(=O)c1cc(-c2cccnc2)nc2ccc(S(=O)(=O)N3CCC(C)CC3)cc12	-24.9%
Cc1cccc(CN2CCn3c(nnc3[C@@H]3C[C@@H](O)CN3C)C2)c1	-10.6%
CC(C)n1cc(CN2CCc3n[nH]c(=O)n3CC2)cn1	2.0%
Cc1ccc(CN2CCN(c3cc(NCCO)ncn3)CC2CCO)cc1 (configuration not stated)	-11.2%
CCc1cc(N2CCCC(C(=O)c3sccc3C)C2)ncn1 (configuration not stated)	i
CC(C)c1nccn1CCCNC(=O)c1ccc(NC2CCC(O)CC2)nc1 (configuration not stated)	i
O=C([C@@H]1C[C@H](Oc2cccnc2)CN1S(=O)(=O)c1cccc(F)c1)N1CCCC1	20.0%
Cc1cccc(CN2C[C@]34C=C[C@H](O3)C(C(=O)N(C)Cc3nnc(C)o3)C4C2=O)c1 (some centres not stated)	12.3%
COc1ccc(CN2C(=O)c3oc4ccccc4c(=O)c3C2c2ccc(O)cc2)cc1 (configuration not stated)	-28.4%
CN1CCC(C2CCN(C(=O)NC3CCCC3)C2)CC1 (configuration not stated)	-17.2%
CCCc1ccc(C2Sc3ccccc3NC3=C2C(=O)c2ccccc23)cc1 (configuration not stated)	3.16µM*
COc1ccc(CCNC(=O)CCn2c(=O)c3ccccc3n(CC(=O)Nc3cc(Cl)ccc3C)c2=O)cc1OC	i
CCCS(=O)(=O)N1CCN(C2CCN(CCOC)C2=O)CC1 (configuration not stated)	16.3%
CC(C)CCN1C[C@@H](NC(=O)c2cccnc2)C[C@H]1CO	i
CC(C)(C)OC(=O)N1CCC(c2c(C(=O)NCc3ccccn3)cnn2-c2ccccc2Cl)CC1	i
C=CCNC(=O)c1cccn2nccc12	10.7%[44.1 µM]
SMILES	Pf Dd2 inh
CCN1c2cc(C(=O)Nc3ccc(OC(F)(F)F)cc3)ccc2C(=O)N2CCCC21 (configuration not stated)	-14.7%
CN(Cc1ccccc1)C(=O)[C@H]1O[C@H](CCN2CCN(Cc3ccccc3)CC2)CC[C@@H]1O	4.47µM*
CN1CC(=O)N(C2CCNCC2)Cc2c(NC3CCCCCC3)ncnc21	-8.1%
CC(C)(C)OC(=O)N1CCC(c2c(C(=O)NCCc3ccccc3)cnn2-c2ccc(F)cc2)CC1	11.2µM*
CC1=C(C(=O)Nc2ccccc2)C(c2ccc(C(=O)O)cc2)n2ncnc2N1 (configuration not stated)	i
CC1(CCCCN2CCOCC2)COc2ccc(C(=O)Nc3ccccc3)cc2N1 (configuration not stated)	-4.2%[44.1 µM]
CCOC(=O)c1cccc(Nc2nc(C(=O)OCC)nc3ccccc23)c1	7.94µM*
CCOC(=O)C1(Cc2ccc(F)cc2)CCCN(C(=O)c2ccco2)C1 (configuration not stated)	i
CCc1ccc(S(=O)(=O)N(C)CC2CCOCC2)cc1	-1.8%
Cn1cccc1C(=O)N1CCCCC1c1nc(-c2cnccn2)n[nH]1 (configuration not stated)	-4.3%
COc1ccc(-c2c(C)c3ccc(O)c(CN4CCOCC4)c3oc2=O)cc1	8.91µM*
COC(=O)c1scc(-c2ccc(C)cc2)c1S(=O)(=O)Nc1cc(C)c(Cl)cc1OC	8.91µM*
O=C(c1ccc(F)cc1)N1CC[C@H]2COC(=O)N2c2cc(F)ccc2C1	i
Cc1cc(Br)ccc1NC(=O)C[C@H]1NC(=O)c2ccccc2NC1=O	-13.9%
O=C(NCCc1ccc(Cl)cc1)c1cc(-c2cnccc2Cl)c2cccn2n1	-4.3%
